# About 480 (40%) of roughly 1,200 compounds were called active. Roughly 29% stayed inconclusive and do not appear here. The list shows a part of the results. A number with no mark means an inactive call. Calls come from the whole dose curve; as a rule, active = well fitted inhibition curve with a large enough effect; inconclusive = small, poorly fitted or top-dose-only effect; inactive = no such curve, though single readings can be large or run the other way.
# Assay: qHTS Assay to Find Inhibitors of Chronic Active B-Cell Receptor Signaling: Hit Validation in Primary Screen; note: nearly all actives have a fitted effect of over 75% in size
# Conditions: ABC-DLBCL IkB-luc/CBR ratio luminescence, 4 h; series mostly up to 46.1 µM; activity change, negative = inhibition: at the top concentration
# How it was run: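 TMD8 ABC-DLBCL cells carrying doxycycline-inducible IkBa-green luciferase fusion and free red luciferase, 0.5% FBS, dosed 46 uM–3 nM with doxycycline for 4 h at 37C. Green/red luminescence ratio normalized to basal and 10 uM MG-132.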
# % is set by controls: 0 for no effect and ±100 for the full control effect; potency is the fitted concentration of half-maximal effect.
Structure (SMILES),Potency,"activity change, negative = inhibition [%]"
CCOC(=O)C(C)Oc1cccc2c(=O)n(CC(=O)NCc3ccc(F)cc3)ccc12 (stereo unspecified),2.59 µM (active),–
CNC(=O)[C@H]1O[C@@H](n2cnc3c(NCc4cccc(I)c4)nc(Cl)nc32)[C@H](O)[C@@H]1O,2.31 µM (active),–
CCOc1ccc(OCc2ccc(C(=O)N/N=C(\C)c3ccccn3)cc2)cc1,–,-1.73
Cc1ccccc1C(=O)Oc1ccc2ccc(O)cc2c1,–,-6.71
Cc1ccc(CCC(=O)Nc2ncc(Cc3cccc(Cl)c3Cl)s2)o1,0.231 µM (active),–
COc1ccc(-c2noc(CSc3nc(N)c(-c4ccccc4)c(=O)[nH]3)n2)cc1,8.2 µM (active),–
COc1cc(C(=O)N/N=C/c2ccsc2C)cc(OC)c1OC,2.31 µM (active),–
O=C(CN1CCCc2ccccc21)N/N=C/c1ccccc1O,–,-0.214
CC(=O)c1ccc(Oc2cc(C)nc(-n3nc(C)cc3C)n2)cc1,7.31 µM (active),–
Oc1ccccc1N=Nc1ccccc1O,–,5.71
CCOC(=O)N1CCC(NC(=O)c2ccc3c(c2)N=C(C)c2c(C)ccc(C)c2S3)CC1,6.51 µM (active),–
COc1cccc(CN2c3ccc(Br)cc3C(=O)CS2(=O)=O)c1,–,6.37
CCc1ccc(NC(=O)C(C)OC(=O)/C=C/c2ccc(O)c(OC)c2)cc1 (stereo unspecified),20.6 µM (active),–
Cc1cccc(NC(=O)c2ccc(C(=O)Nc3cccc(C)c3)nc2)c1,10.3 µM (active),–
Cc1cnn(CCC(=O)NNC(=S)NCC(C)C)c1,–,-5.82
COc1ccc(/C(C)=N/Nc2ccc(C(=O)O)cc2)cc1OC,0.0231 µM (active),–
CC[C@]12c3[nH]c4cc(CCC(=O)N(C)C)ccc4c3CCN1C(=O)[C@@H](CC(=O)NC/C=C(\C)CCC=C(C)C)C[C@@H]2C(=O)N1CCN(C(=O)c2ccco2)CC1,–,42.8
Cc1cccc(NC(=S)N/N=C/C(C)c2ccccc2)c1C (stereo unspecified),–,-3.28
Cc1ccc2[nH]c(C(=O)NN=C3CCCCC3)c(-c3ccccc3)c2c1,–,-0.622
C[C@H](Cc1ccccc1)Nc1ncnc2c1ncn2[C@@H]1O[C@H](CO)[C@@H](O)[C@H]1O,0.184 µM (active),–
CC(C)Sc1ccccc1C(=O)Nc1ccc2c(c1)n(C)c(=O)n2C,–,113
CC1CCCCN1C(=S)NC(=O)c1cccs1 (stereo unspecified),–,-6.25
CN(CC(=O)Nc1ccc2c(c1)OCCO2)Cc1nc2ccccc2c(=O)[nH]1,–,-16.8
O=C(CSc1cccc[n+]1[O-])c1ccccc1Br,–,-17.2
Cc1nc2ncccn2c1-c1csc(Nc2ccc(N(C)C)cc2)n1,7.31 µM (active),–
C=CCn1c(SC2CCOC2=O)nc2sc(C)c(C)c2c1=O (stereo unspecified),–,-15.6

Structure (SMILES),Potency,"activity change, negative = inhibition [%]"
COc1ccc(-c2nn(C)c(=O)c3ccccc23)cc1CNS(C)(=O)=O,–,-7.23
CCCC(C)NC(=O)c1ccc(C2SCC(=O)N2Cc2ccco2)cc1 (stereo unspecified),–,-16.5
O=C(c1ccc(Br)cc1)c1cc([N+](=O)[O-])ccc1N1CCCCC1,2.31 µM (active),–
N#Cc1ccc(-c2cccs2)nc1SCc1cccnc1,16.4 µM (active),–
Cc1ccc(NC(=S)NNC(C)(C)C)cc1,–,-1.5
Nc1ncnc2c1ncn2[C@@H]1O[C@H](CNCc2ccc(-c3cc(C(F)(F)F)ccc3Cl)o2)[C@@H](O)[C@H]1O,–,-19.2
CCOc1ccc(C(=O)c2cc([N+](=O)[O-])ccc2N2CCOCC2)cc1,0.116 µM (active),–
COc1cc(C(=O)N/N=C(\C)c2ccc3c(c2)OCO3)cc(OC)c1OC,18.4 µM (active),–
COc1cc(C2C(C#N)=C(N)Oc3cc4c(cc32)OCO4)cc(OC)c1OC (stereo unspecified),0.461 µM (active),–
COc1ccc(-c2c(-c3cc(OC)c(OC)c(OC)c3)noc2C)cn1,20.6 µM (active),–
CC(/C=N/NC(=O)c1cc(-c2ccc(Cl)cc2)nc2ccccc12)=C\c1ccco1,2.91 µM (active),–
CC(C)N1C(=O)/C(=C/c2nc3ccccc3c(=O)n2-c2ccccc2)c2ccccc21,18.4 µM (active),–
COc1cccc(CSc2nc3ccccc3cc2C=O)c1,2.59 µM (active),–
CCc1ccc(CNC(=O)Cc2ccc(NC(=O)C3=C(C)OCCS3)cc2)cc1,2.06 µM (active),–
O=C(N/N=C/c1ccc(O)cc1)c1[nH]c2ccc(Br)cc2c1-c1ccccc1,1.3 µM (active),–
CCN1C(=O)c2cccc3c(S(=O)(=O)Nc4nc(C)cs4)ccc1c23,3.66 µM (active),–
COc1ccccc1NS(=O)(=O)c1ccc(-c2cnc(C3CC3)o2)cc1,–,36.3
C=CCNC(=S)N/N=C/c1ccc(C)cc1C,–,-9.31
COc1cc2c(cc1OC)C(c1ccc(OC)c(OC)c1OC)CC(=O)N2 (stereo unspecified),23.1 µM (active),–
COc1ccc(C(=O)Nc2ccc(-n3nncc3-c3ccc(OC)c(OC)c3)cc2)cc1,2.06 µM (active),–
CCn1c2ccccc2c2cc(NC(=O)c3cc(OC)c(OC)c(OC)c3)ccc21,0.731 µM (active),–
O=c1cc(-c2ccccc2)[nH]c2ccc(F)cc12,10.3 µM (active),–
COc1ccc(/C=N/NC(=O)c2[nH]c3ccc(Cl)cc3c2-c2ccccc2)c(C(=O)O)c1OC,–,11.9
COc1cc(OC)cc(C(=O)Oc2c(CN3CCOCC3)cc(Cl)c3cccnc23)c1,–,36.6
O=S(=O)(Nc1cccc2ncccc12)c1cccs1,5.8 µM (active),–
Cc1ccc(NC(=S)NNC(=S)Nc2ccc(C)cc2C)cc1,1.84 µM (active),–

Structure (SMILES),Potency,"activity change, negative = inhibition [%]"
COc1ccc(N2C(=O)CS/C2=N\C(=S)Nc2ccccc2)cc1,–,0.626
C/C(Cl)=C\Cn1c(O)c(N=NC(N)=S)c2cc(Br)ccc21,14.6 µM (active),–
COc1cc(C(=O)NNC(=S)Nc2ccc(S(N)(=O)=O)cc2)cc(OC)c1OC,–,-2.88
Cc1cccc(N(C)S(=O)(=O)c2ccc(-c3cc(C)no3)s2)c1,–,65.2
CCC(=O)[C@@]1(C)[C@H](C)C[C@H]2[C@@H]3CCC4=CC(=O)C=C[C@]4(C)[C@H]3[C@@H](O)C[C@@]21C,–,-30
CCc1ccc(/C=N/NC(=O)c2cc(C3CC3)nc3ccccc23)s1,16.4 µM (active),–
CCOc1ccc(C2=Nn3c(nnc3-c3ccccc3OC)SC2)cc1,0.0731 µM (active),–
Cc1ccccc1NC(=S)c1ccc2ccccc2n1,–,1.75
COc1ccc(OC)c(C2CC(=O)Nc3n[nH]c(-c4ccccc4)c32)c1 (stereo unspecified),–,110
CSc1nc(N(C)NC(=O)c2ccc(Cl)cc2)c2ccccc2n1,–,37.4
COc1ccc(CNC(=O)/C(C#N)=C/c2cccc(OC)c2OC)cc1,18.4 µM (active),–
COc1ccc(C(=O)c2cc([N+](=O)[O-])ccc2N2CCOCC2)cc1,2.06 µM (active),–
COc1cccc(-c2nnc(SCC(=O)Nc3cc(C)on3)o2)c1,–,-9.43
CCOCCOC(=O)c1[nH]c2c(c1C)C(=O)CC(c1ccccc1)C2 (stereo unspecified),1.64 µM (active),–
O=C(Nc1nc2ccc(F)cc2s1)c1ccccn1,1.46 µM (active),–
CCCCOc1ccc2c(C)cc(=O)oc2c1OCCCC,–,-11.1
O=[N+]([O-])c1ccccc1S(=O)(=O)Nc1cccc2cccnc12,13 µM (active),–
CCOc1ccccc1NS(=O)(=O)c1ccc(-c2cnc(C3CC3)o2)cc1,0.82 µM (active),–
Cc1ccc(/C=N/NC(=O)COc2ccccc2-c2ccccc2)cc1,0.291 µM (active),–
COc1cc2c(cc1OC)-c1cc(Nc3ccc(C)cc3)nc(=O)n1CC2,18.4 µM (active),–
COc1ccc(NC(=O)C(=O)NCC2CCCN2S(=O)(=O)c2ccc(C)cc2)cc1 (stereo unspecified),0.517 µM (active),–
Nc1ncnc2c1ncn2[C@@H]1O[C@H](CNC(=O)[C@@H]2CCCN2S(=O)(=O)c2ccc(F)cc2)[C@@H](O)[C@H]1O,–,-11
CCN(CC(=O)Nc1cc(Cl)ccc1C)C(=O)C1CC1,–,-9.23
COc1cc2c(c(OC)c1OC)-c1ccc(N(C)CC(OC)OC)c(=O)cc1[C@@H](NC(C)=O)CC2,5.8 µM (active),–
